Reference: the supplement of paper PMC6555819

Assays:
Test in all cases: PBM binding z-score (relative to random genomic background probes); higher = stronger binding; sequences stand for … in GC…GCGATTGACAGCGTAGAATGAAGG
[1] = tested on: FXR:RXRa (NR concentration 270 nM, RXRa partner concentration 90 nM)
Summary of the method: (§1)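 Custom Agilent 4×180K protein-binding microarrays carried double-stranded probes. Their 34-nt variable regions held direct-repeat seeds, single-nucleotide variants, half-site ablations and random human genomic background sequences. Arrays were incubated 1 h with ligand-free nuclear receptor dimers in PBS pH 7.4, 2% milk, 0.02% Triton X-100, 1 mM DTT, 0.2 mg/mL BSA and 0.4 mg/ml salmon testes DNA. Antibodies against each partner (one per run) detected binding, and scanned fluorescence was regression-normalized. Binding z-scores use random background probes as reference.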

[2] = tested on: LXRa:RXRa (NR concentration 270 nM, RXRa partner concentration 90 nM)
Summary of the method: as §1

[3] = tested on: LXRa homodimer (NR concentration 270 nM)
Summary of the method: as §1

[4] = tested on: LXRb:RXRa (NR concentration 270 nM, RXRa partner concentration 90 nM)
Summary of the method: as §1

[5] = tested on: LXRb homodimer (NR concentration 270 nM)
Summary of the method: as §1

[6] = tested on: PPARa:RXRa (NR concentration 270 nM, RXRa partner concentration 90 nM)
Summary of the method: as §1

[7] = tested on: PPARg:RXRa (NR concentration 180 nM, RXRa partner concentration 90 nM)
Summary of the method: as §1

[8] = tested on: PPARg:RXRa 270nM:90nM, anti-RXR (NR concentration 270 nM, RXRa partner concentration 90 nM)
Summary of the method: as §1

[9] = tested on: PPARg:RXRa 30nM:10nM, anti-RXR (NR concentration 30 nM, RXRa partner concentration 10 nM)
Summary of the method: as §1

[10] = tested on: PPARg:RXRa 90nM:30nM, anti-RXR (NR concentration 90 nM, RXRa partner concentration 30 nM)
Summary of the method: as §1

Row | Sequence | PBM binding z-score [1] | PBM binding z-score [2] | PBM binding z-score [3] | PBM binding z-score [4] | PBM binding z-score [5] | PBM binding z-score [6] | PBM binding z-score [7] | PBM binding z-score [8] | PBM binding z-score [9] | PBM binding z-score [10]
1 | GCGACTGGGGCAGAGCAGGTTACCATAAGGTTGG | 0.158 | -0.389 | -0.79 | -0.197 | -1.19 | 0.462 | 0.564 | 0.0587 | -1.01 | -0.178
2 | ACAGACAGGTGATAAAGGTAACTCAGGCTATCAT | -0.11 | -0.0181 | -0.44 | 0.128 | -0.23 | 0.763 | 1.15 | 1.47 | 0.377 | 1.35
3 | AGAACGAGGTTATTAAGATCAGGGAATTGCGGTC | 1.44 | 1.34 | -0.0763 | 1.09 | -0.115 | 2.15 | 1.26 | 1.68 | 0.389 | 0.958
4 | TCTGGTAGGTCAACGATGGTCAGCTAATCTGCTA | 4.45 | 3.6 | 0.986 | 2.55 | 0.479 | 4.35 | 4.4 | 4.54 | 3.78 | 4.32
5 | CCTAGTGGGCCACGAAAGGTCATTGATTCAGTGA | 3.59 | 5.34 | 4.51 | 4.3 | 0.26 | 4.7 | 4.51 | 4.88 | 2.04 | 4.15
6 | ATATCTAGGTAAAGTTCAGTGAAAGATCGATAGA | 1.18 | 1.84 | 1.43 | 1.36 | 0.639 | 3.42 | 5.08 | 5.21 | 2.95 | 4.9
7 | CCAGACAGGTGAGAAGGTAACTCCGCCTCGATTA | -0.167 | -0.237 | 0.189 | -0.163 | -0.188 | 0.436 | 0.351 | 0.504 | -0.516 | 0.193
8 | ACTATTAGTTGACTTAGGGCAATCGATACGACGC | 0.199 | 0.203 | 0.0491 | 0.176 | 0.464 | -0.0585 | 0.814 | 0.195 | 0.373 | 0.365
9 | CCTTACGGGTCAAGGTTATAGAACGGGTGGTACG | 5.4 | 3.68 | 0.401 | 3 | -0.0236 | 5.1 | 4.04 | 4.67 | 1.87 | 3.53
10 | CCTACTCGGCCAAAGGTCATTGATTCCAATGCTC | 4.86 | 5.54 | 4.99 | 5.12 | 1.98 | 6.14 | 10.1 | 9.26 | 8.85 | 9.61
11 | CCTAGCAGGCCAAACTGGGTCACTCAAGGCTTGA | 0.705 | 0.962 | -0.345 | 1.07 | -0.564 | 3.05 | 1.74 | 2.06 | -0.348 | 0.712
12 | CCGAGTAGGTTATGGGGTATTCAGGCAACGGTGA | 0.497 | 0.701 | 0.47 | 1.09 | 0.945 | 1.81 | 2.56 | 3.45 | 0.984 | 2.68
13 | ACAGACAGGTGTTGAAGGTAACTCAGGCTATCAT | -0.0696 | -0.375 | -0.136 | -0.298 | -0.389 | -0.0786 | 0.432 | -0.232 | -0.26 | -0.54
14 | TCAGACAGGAGAAGGTAACTCAGGTACGCAGTCG | 0.934 | 1.47 | -0.171 | 0.452 | -0.646 | 0.384 | 0.666 | 1.78 | 3.37 | 2.69
15 | TCGAGTAGGTTAGTCGGGGCATTCTGCCAACATA | -0.351 | -0.585 | -0.552 | 0.145 | -0.607 | 0.377 | -0.424 | 0.587 | 0.946 | 0.676
16 | AGAATGAGGTTAAGATCAGGGAGACAGAATACAT | 2.07 | 1.66 | 0.293 | 1.69 | -0.0325 | 3.31 | 2.15 | 2.29 | 0.947 | 1.62
17 | GCTAGCAGGCCATTGGGGTCACTCAATGACGGGC | 2.93 | 2.47 | -0.298 | 3.06 | -0.749 | 4.28 | 1.95 | 3.1 | 0.521 | 2.17
18 | ACTAGCAGGCCAAGTTTGGGTCACTCGAACAAAG | 0.398 | 0.0952 | -0.533 | 0.67 | -0.727 | 1.33 | 0.0973 | 0.504 | -0.62 | 0.14
19 | CAAACTAGGTCACAGAGATCAAAGTCCGTGCGTA | 4.32 | 3.26 | 0.659 | 2.41 | 0.38 | 5.25 | 8.83 | 7.25 | 5.12 | 7.3
20 | TTACCAAGGTGACGGTCGTTGATCCCTCTGTAGA | 1.07 | 0.963 | -0.313 | 0.464 | -0.534 | 1.5 | 0.654 | 1.29 | 0.738 | 0.929
21 | GGAACGAGCGCATTCGAGTTGATAGCATGGCGAT | -1.63 | -0.936 | -0.9 | -1.41 | -1.24 | -1.94 | 0.379 | -1.09 | -0.954 | -1.27
22 | TCTAGCAGGCCAGAGGGTGACTCAAGAGGTACGG | -0.401 | 0.0114 | -0.795 | -0.373 | -1.42 | 0.54 | 1.05 | 2.1 | 1.99 | 2.19

Row | Sequence | PBM binding z-score [1] | PBM binding z-score [2] | PBM binding z-score [3] | PBM binding z-score [4] | PBM binding z-score [5] | PBM binding z-score [6] | PBM binding z-score [7] | PBM binding z-score [8] | PBM binding z-score [9] | PBM binding z-score [10]
23 | ATATGTAGCTTACATCCGGGTCATTCAGGCTATG | 1.18 | 1.36 | 0.618 | 1.73 | 0.372 | 2.39 | 0.959 | 0.733 | 0.448 | 0.268
24 | TTACCAAGGTGAGCTGAGGACGTTGATCCAACTC | 1.1 | -0.166 | -0.767 | -0.542 | -1.14 | 0.258 | -0.0163 | -0.267 | -0.263 | -0.212
25 | GCGACTGGGGCATAAGCAGGTTACCATAACTTAA | -0.0719 | 0.177 | -0.305 | 0.583 | -0.304 | 1.24 | 1.62 | 2.1 | 0.29 | 1.26
26 | GCTAGCAGGCCATTTGGGTCACTCACTGACGGGC | 0.237 | -0.137 | -0.55 | -0.212 | -0.64 | 1.16 | 0.358 | 0.596 | -0.357 | 0.202
27 | CCAGAGAGGTGAAAGGTAACTCAGTCTGGTACGC | 1.97 | 1.72 | -0.386 | 1.72 | -0.316 | 4.52 | 6.53 | 6.32 | 4.89 | 6.42
28 | CGAACTAGGTCACAGAGGTCAAAGTCCGTGCGTA | 7.51 | 6.91 | 7.06 | 6.5 | 1.96 | 6.56 | 10.2 | 8.5 | 7.02 | 8.62
29 | TCTTGTAGATCAGTAGGTTAAGAAAGCTGGCCAA | 0.172 | 0.646 | 0.128 | 0.552 | 0.098 | 1.12 | 0.0222 | 1.98 | 2.94 | 2.31
30 | CCTACTGGGCCAGAAAGGTCATTGATGCCGATAA | 3.9 | 4.7 | 3.35 | 4.16 | 0.28 | 4.76 | 2.59 | 3.87 | 1.21 | 2.91
31 | ACAGACAGGTGGGTGAAGGTAACTCAGCTGGACG | 0.0751 | -0.222 | -0.335 | -0.235 | -0.295 | 0.238 | 0.861 | 0.585 | -0.13 | 0.177
32 | TCGAGTACGTTAGTCGGGGCATTCAGCCAACATA | -0.454 | -0.474 | -0.665 | 0.0371 | -1.12 | 0.167 | -0.163 | 0.223 | 0.88 | 0.775
33 | ACAATTAGTTGAGACGAGGGCAACCGATAGGTTG | 0.779 | 0.374 | 0.178 | 0.228 | -0.183 | 0.503 | 0.794 | 0.375 | 0.274 | 0.45
34 | CTCGAAAGGGCGGTTGAGGTGAGTATACGGATAA | 1.23 | -0.197 | -0.251 | -0.253 | -0.452 | 0.0374 | 0.00915 | -0.518 | -0.508 | -0.301
35 | CCTCGGAAGACAGAAGGTCAGAGCTGTCCGCTTT | 0.995 | 1.6 | 0.422 | 1.25 | -0.462 | 1.69 | -0.302 | 0.238 | -0.803 | -0.38
36 | GCTGCTAGGTCAGGTTGGGCAGCTAACGGGTACG | 1.01 | 0.624 | -0.384 | 0.136 | -0.285 | 0.991 | 0.332 | 0.824 | -0.181 | 0.136
37 | AATACAGGGTCATCGTAAGCCAGAGTACGCACAG | 7.41 | 6.05 | 2.24 | 4.69 | 1.14 | 6.1 | 6.63 | 5.96 | 2.84 | 4.83
38 | ACTATTAGTTTAGACGAGGGCAACCGATAGGTTG | 0.453 | 0.483 | 0.356 | 0.275 | 0.368 | 0.386 | 0.651 | 0.246 | -0.0368 | -0.045
39 | CCTTGCGGGTCACTCCAGGTTATAGCATCGGAGT | 4.22 | 7.4 | 1.24 | 4.85 | -0.435 | 4.25 | 4.41 | 4.41 | 1.34 | 3.35
40 | CCTTACGGGTCACTGACAGGTAATAGCATTTGGA | 5.68 | 3.58 | 0.0221 | 3.16 | -0.0553 | 5.08 | 4.51 | 4.42 | 1.29 | 3.12
41 | GCTATAAGTTGAAAGGGCAACCGAATGATTCTCG | 1.08 | 1.24 | 0.185 | 1.23 | -0.471 | 3.05 | 2.26 | 3.37 | 1.46 | 3.15
42 | CCTACTGGGCCAAAAAGGTCATTAATGCCGATAA | 2.98 | 3.74 | 2.97 | 4.21 | 0.494 | 4.39 | 2.98 | 3.7 | 1.44 | 2.96
43 | ATCGAAAGGTCGACGAGGTGATTATACACCGTTT | 4.8 | 3.43 | 0.0538 | 2.93 | 0.337 | 4.39 | 2.85 | 3.08 | 1.22 | 2.14
44 | AGTCAAAGTTCACTAGGAAACGTAAGATTCAGCT | 5.38 | 5.47 | 2.41 | 2.89 | 0.822 | 4.1 | 5.8 | 6.01 | 2.93 | 5.11
